Results on 40 sequences are retold here after article PMC5913336, “True equilibrium measurement of transcription factor-DNA binding affinities using automated polarization microscopy”.

This assay deals with T1, Ems (Drosophila melanogaster, UniProt P18488 373-462).
T1 sequence: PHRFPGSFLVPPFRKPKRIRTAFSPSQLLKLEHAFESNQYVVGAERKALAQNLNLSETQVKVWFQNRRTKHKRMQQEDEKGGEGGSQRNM
Kind of assay: FP; 33 mM phosphate pH 7.0, 90 mM NaCl, 0.01% Tween 20, 0.1 mM DTT, 0.5% agarose; room temperature. The following applies: tags: N-GST (pGEX-6P-1, kept); dsDNA, one strand shown.
Regarding CACGTAATCAGCTCA, the binding signal is 40.1 Kd / Kd of best base at the position.

For the sequence CACGTTATTAGCTCA, the binding signal was 26.4 Kd / Kd of best base at the position.

For the sequence CACTTAATTAGCTCA, the binding signal is 2.71 Kd / Kd of best base at the position.

In the case of CACGTAATAAGCTCA, the binding signal is 35.3 Kd / Kd of best base at the position.

With CACGTAATTAACTCA, the binding signal was 9.76 Kd / Kd of best base at the position.

On to CGCGTAATTAGCTCA, for which the binding signal is 1.07 Kd / Kd of best base at the position.

With CACGTGATTAGCTCA, the binding signal is 30.7 Kd / Kd of best base at the position.

As for CACGTAATTAGCCCA, the binding signal was 4.42 Kd / Kd of best base at the position.

As to AACGTAATTAGCTCA, the binding signal is 1.04 Kd / Kd of best base at the position.

For the sequence CACGTAACTAGCTCA, the binding signal was 72.2 Kd / Kd of best base at the position.

Regarding CACGTAATTAGCACA, the binding signal was 5.4 Kd / Kd of best base at the position.

As for CACGTAATTAGGTCA, the binding signal was 7.3 Kd / Kd of best base at the position.

For the sequence CCCGTAATTAGCTCA, the binding signal was 1.04 Kd / Kd of best base at the position.

On to CACGTCATTAGCTCA, for which the binding signal is 1.28 Kd / Kd of best base at the position.

Regarding CACGTAATTTGCTCA, the binding signal is 10.5 Kd / Kd of best base at the position.

For CACGTAATTATCTCA, the binding signal was 1.9 Kd / Kd of best base at the position.

On to CATGTAATTAGCTCA, for which the binding signal is 1.24 Kd / Kd of best base at the position.

Take CTCGTAATTAGCTCA: the binding signal is 1.19 Kd / Kd of best base at the position.

In the case of CACGTAATTAGCTCC, the binding signal is 3.56 Kd / Kd of best base at the position.

Turning to CACGTAATTAGCTGA, the binding signal was 4.73 Kd / Kd of best base at the position.

For CACGTAATTAGATCA, the binding signal is 2.14 Kd / Kd of best base at the position.

Consider CAGGTAATTAGCTCA, for which the binding signal is 1.11 Kd / Kd of best base at the position.

CACCTAATTAGCTCA: the binding signal was 1.08 Kd / Kd of best base at the position.

In general, Kd refers to the free concentration of one partner at which half of the binding sites on the other are occupied at equilibrium, for simple one-to-one binding. Read a high Kd as lower affinity. For the sequence CACGTAATTAGCTCA, the equilibrium dissociation constant (Kd) is roughly 1.7 nM.

In the case of CACGGAATTAGCTCA, the binding signal was 38.4 Kd / Kd of best base at the position.

As to CACGCAATTAGCTCA, the binding signal was 2.2 Kd / Kd of best base at the position.

As for TACGTAATTAGCTCA, the binding signal is 1.04 Kd / Kd of best base at the position.

For the sequence CACGTAAATAGCTCA, the binding signal is 54.5 Kd / Kd of best base at the position.

In the case of GACGTAATTAGCTCA, the binding signal was 1.01 Kd / Kd of best base at the position.

In the case of CACGTAATTAGCTAA, the binding signal was 3.58 Kd / Kd of best base at the position.

For CACGTAATGAGCTCA, the binding signal is 6.94 Kd / Kd of best base at the position.

Consider CACGTAATTGGCTCA, for which the binding signal is 8.18 Kd / Kd of best base at the position.

Regarding CACGTAATTAGCTCG, the binding signal is 2.39 Kd / Kd of best base at the position.

Consider CACGTACTTAGCTCA, for which the binding signal was 47.3 Kd / Kd of best base at the position.

As to CACGTAATTAGCGCA, the binding signal was 6.39 Kd / Kd of best base at the position.

Turning to CACGAAATTAGCTCA, the binding signal was 16.8 Kd / Kd of best base at the position.

Regarding CACGTAAGTAGCTCA, the binding signal was 63.6 Kd / Kd of best base at the position.

CACGTAATTACCTCA: the binding signal is 1.46 Kd / Kd of best base at the position.

Consider CAAGTAATTAGCTCA, for which the binding signal is 1.41 Kd / Kd of best base at the position.

In the case of CACGTAATTAGTTCA, the binding signal is 3.85 Kd / Kd of best base at the position.
